Assay outcomes (PubChem BioAssay)
APE1 inh-1 – APE1 (human) endonuclease inhibition. P27695. recombinant APE1, TAMRA/BHQ-2 abasic DNA cleavage fluorescence. Potency, µM (top dose mostly 65.8 µM), without a hit: at the top dose activity change, negative = inhibition, actives largely listed as inhibitors. actives 0.35% (n = 350,000). AID 2517;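 further: plate controls were vehicle for no effect and reference inhibitor for full effect; nearly all actives have a fitted effect of over 55% in size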
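APE1 at 0.75 nM preincubated 15 min at room temperature with compound. Reaction then started with 50 nM double-stranded THF-abasic substrate labelled with TAMRA/BHQ-2, and 525/598 nm fluorescence read kinetically. Activity taken as third-minus-first read difference, normalized to DMSO and NSC13755 controls.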
PGK inhibitor – T. brucei PGK inhibition; P07378; PGK/GAPDH coupled, Kinase-Glo luminescence, 60 min; Potency, µM (top dose mostly 57.5 µM), without a hit: at the top dose activity change, negative = inhibition, actives largely listed as inhibitors; actives 0.043% (n = 380,000); further: nearly all actives have a fitted effect of over 60% in size
Target sequence (P07378 whole entry, looked up): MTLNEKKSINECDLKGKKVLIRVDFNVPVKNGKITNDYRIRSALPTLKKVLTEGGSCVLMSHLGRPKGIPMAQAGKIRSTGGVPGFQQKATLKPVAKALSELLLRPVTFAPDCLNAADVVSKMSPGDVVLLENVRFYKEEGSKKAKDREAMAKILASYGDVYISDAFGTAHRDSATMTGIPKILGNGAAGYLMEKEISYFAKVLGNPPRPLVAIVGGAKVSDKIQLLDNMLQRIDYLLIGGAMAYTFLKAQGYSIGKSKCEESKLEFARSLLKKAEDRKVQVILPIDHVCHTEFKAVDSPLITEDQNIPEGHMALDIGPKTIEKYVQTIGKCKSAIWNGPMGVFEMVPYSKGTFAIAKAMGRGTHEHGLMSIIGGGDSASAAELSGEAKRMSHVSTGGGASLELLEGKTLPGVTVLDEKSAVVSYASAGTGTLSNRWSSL
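Recombinant glycosomal PGK reaction used 1,3-bisphosphoglycerate generated in-well by GAPDH (100nM final) in 100mM TEA pH 7.6, 5mM MgCl2, 0.01% Tween-20. After 60 minutes at room temperature, ATP was read by Kinase-Glo Plus luminescence end-point.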
GLS inh – glutaminase GLS (human) inhibition | O94925 | GLS enzymatic activity, qHTS titration | Potency, µM (titrated, usually from 45.5 µM), for inactives: at the top dose activity change, negative = inhibition, usual class: inhibitors | actives 0.21% (n = 410,000) | AID 624170
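Coupled fluorescence readout: glutamate oxidase/HRP/Amplex Red detect glutamate formed by hKGA from L-glutamine (1 mM solution added). Buffer 45 mM KH2PO4 pH 8.2, 0.02% Tween-20; reads at t0 and 30 min RT.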
FEN1 inhibitor – blocks human flap endonuclease 1; P39748; Recombinant FEN1 flap cleavage, fluorescence, 15 min; Potency, µM (top dose mostly 114 µM), without a hit: top-dose activity change, negative = inhibition, usual class: inhibitors; actives 0.35% (n = 390,000); further: nearly all actives have a fitted effect of over 65% in size
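FEN1 at 10 nM, compound pretreatment for 15 min (room temperature), 50 nM final substrate to initiate; endpoint reads at 0 and 15 min; DMSO-only plates used as vehicle background.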
RECQ1 helicase – inhibitors of human RECQ1 DNA helicase. P46063. RECQ1 DNA unwinding, red fluorescence kinetic read. Potency, µM (top dose mostly 57.3 µM), without a hit: top-dose activity, negative = inhibition, hits mostly inhibitors. actives 0.54% (n = 240,000). AID 2549;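 further: plate controls were vehicle for no effect and no enzyme for full effect; nearly all actives have a fitted effect of over 30% in size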
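50 nM RECQ1T1 preincubated 15 min with compound in Tris pH 8.0 buffer with MgCl2, DTT, Tween-20 and 2.5 ug/ml poly(dI-dC); started with 200 nM TAMRA/BHQ-2 forked duplex and 2 mM ATP. Unwinding read as fluorescence (525/598 nm), two reads 2 h apart.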
BLM helicase inh – blocks DNA unwinding by human BLM helicase; P54132; recombinant BLM DNA unwinding, fluorescence dequenching; Potency, µM (highest dose often 56.1 µM), for inactives: at the highest dose activity change, negative = inhibition, actives largely listed as inhibitors; actives 0.2% (n = 350,000);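 further: plate controls were vehicle for no effect and no enzyme for full effect; nearly all actives have a fitted effect of over 35% in size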
DNA dye displace – displaces fluorescent dye from DNA, flagging APE1 artifacts; Potency, µM (highest dose often 28.5 µM), for the others: at the highest dose activity change, negative = inhibition, most hits filed as inhibitors; DNA fluorescent dye displacement counterscreen, fluorescence; AID 2564; actives 7% (n = 480); shares compounds with APE1 inh-1;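 further: loss of thiazole orange fluorescence as the dye is displaced from duplex DNA; 0% = ThO with dsDNA and no compound and -100% = ThO without dsDNA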
EndoIV counter – counter-screen for APE1 inhibitors: inhibitors of E. coli endonuclease IV; actives 4% (n = 560); shares compounds with APE1 inh-1; AID 2565; E. coli Endo IV, fluorogenic AP-site DNA cleavage; Potency, µM (highest dose often 27.1 µM), inactives show top-dose activity change, negative = inhibition, most hits filed as inhibitors;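 further: plate controls were uninhibited enzyme wells for no effect and no enzyme buffer wells for full effect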
APE1 inh-2 – confirmation of inhibitors of human APE1 endonuclease. Potency, µM (series often up to 57.1 µM), without a hit: at the top dose activity change, negative = inhibition, actives largely listed as inhibitors. purified APE1, fluorogenic abasic-site DNA cleavage. actives 44% (n = 750). shares compounds with APE1 inh-1; further: nearly all actives have a fitted effect of over 30% in size
APE1 FP – displaces DNA from human APE1 in FP assay; APE1 binding to TAMRA-labelled double-stranded DNA, fluorescence polarization displacement; Potency, µM (series often up to 28.5 µM), for the others: at the highest dose activity, negative = inhibition, usual class: inhibitors; actives 7% (n = 480); AID 2573; shares compounds with APE1 inh-1
Active calls of the source: *; i = inactive; ? = inconclusive; . = no result given; [ ] = another dose, or the depositor's remark. In the library only some 0.86% were active in any assay of this set; here they are far more common. The call rests on the fitted dose curve; in most records, active means well fitted curve in the direction sought with a large enough effect; inconclusive means small, poorly fitted or top-dose-only effect, or another doubt; inactive means no such curve, though single readings can be large; an effect the other way counts as inactive or inconclusive. Unless noted, on the % scale 0 is the no-effect control and ±100 the full control effect; potency means the concentration at half of the fitted maximal effect.

SMILES	APE1 inh-1	PGK inhibitor	GLS inh	FEN1 inhibitor	RECQ1 helicase	BLM helicase inh	DNA dye displace	EndoIV counter	APE1 inh-2	APE1 FP
CN(C)CCC=C1c2ccccc2C=Cc2ccccc21	2.1%	-3.3%	-3.6%	11.7%	-0.7%	15.0%	.	-11.8%[57.1 µM]	-12.6%	.
COc1cc(/C=N/NC(=O)c2nc(C)cc(C)n2)ccc1O	10.2%	-0.1%	47.7%	-3.7%	-7.0%	0.3%	.	.	.	.
O=C(O)c1ccc(COc2ccccc2/C=C2/NC(=O)N(c3cccc(Cl)c3)C2=O)cc1	?	-8.1%	14.4%	56.2µM*	?	20µM*	.	.	15.8µM*	.
O=C(O)C(Cc1ccccc1)N1C(=O)/C(=C/c2cccnc2)SC1=S (stereo unspecified)	-1.9%	9.1%	0.0%	-13.3%	i	2.4%	.	.	.	.
C[C@@H]1C[C@H]2[C@@H]3CCC4=CC(=O)C=C[C@]4(C)[C@@]3(F)C(O)C[C@]2(C)[C@@]1(O)C(=O)CO (stereo partly specified)	.	.	.	0.3%	.	.	.	.	.	.
O=C(c1ccc2nc(-c3ccco3)c(-c3ccco3)nc2c1)N1CCN(c2ncccn2)CC1	?	-4.7%	-9.4%	-15.2%	-19.9%	?	?	-0.7%	?	-12.7%
Cc1cc(C(=O)OCC(=O)NC2CCCC2)c2ccccc2n1	-11.2%	-11.8%	7.7%	0.7%	.	.	.	.	.	.
O=C(NCc1ccccc1)C1Nc2ccc(OC(F)(F)F)cc2C2C=CCC12 (stereo unspecified)	.	-1.2%	-4.4%	-9.7%	.	.	.	.	.	.
O=C(CSc1nnc(COc2ccccc2Cl)o1)NC(=O)NCc1ccco1	11.2µM*	-10.8%	133.7%	-10.6%	-17.4%	-29.8%	?	-3.6%	14.1µM*	0.4%
Cc1ccc(CSC2=Nc3ccccc3C3=NC(CCC(=O)NCc4ccco4)C(=O)N23)cc1 (stereo unspecified)	-2.7%	-9.1%	-3.6%	-7.5%	-13.4%	-7.6%	.	.	.	.
CC(=O)c1ccc(NC(=O)c2ccc3nc(-c4ccco4)c(-c4ccco4)nc3c2)cc1	?	?	14.1µM*	50.1µM*	8.91µM*	15.8µM*	8.91µM*	?	3.98µM*	-45.9%
O=P(O)(O)OC(Cn1cncn1)(Cn1cncn1)c1ccc(F)cc1F	.	.	-3.4%	.	.	.	.	.	.	.
CCc1nc2ccc(C(=O)Nc3ccc(NC(C)=O)cc3)cc2nc1CC	17.8%	-0.9%	2.0%	2.2%	-7.3%	-10.5%	.	.	.	.
O=C(CSc1nnnn1-c1ccccc1)NC(=O)NCc1ccco1	28.2µM*	-3.4%	5.9%	-7.5%	-22.7%	-17.4%	?	3.7%	?	?
Nc1ccc(NC(=O)c2ccc(C(=O)Nc3ccc(N)cc3)cc2)cc1	-0.4%	0.2%	2.1%	-5.5%	-21.0%	4.8%	.	.	?	.
Cn1c(SCC(=O)Nc2ccc3nc(SCC(=O)N4CCCC4)sc3c2)nnc1-c1ccccc1	?	-25.7%	-1.6%	-24.3%	?	-26.6%	.	.	-39.5%	.
Cc1ccc(NC(=S)Nc2cccc3cnccc23)cc1C	-3.6%	-5.2%	0.0%	-9.1%	5.0%	-12.4%	.	.	.	.
O=C1/C(=C/c2cccc(O)c2)SC(=S)N1CC1CCCO1 (stereo unspecified)	-1.2%	-5.7%	1.7%	-1.3%	4.9%	-3.2%	.	.	.	.
O=C(c1cccc(C(=O)N2CCN(c3ncccn3)CC2)c1)N1CCN(c2ncccn2)CC1	1.8%	-4.0%	-2.3%	-8.9%	-1.6%	-0.2%	.	.	.	.
COC(=O)[C@H](C)NS(=O)(=O)C1CC1	.	.	.	12.3%	.	.	.	.	.	.
Cc1cccc(C)c1NC(=O)COC(=O)c1ccccc1[N+](=O)[O-]	-8.3%	-0.3%	-2.5%	-10.6%	i	-2.7%	.	.	.	.
CCOC(=O)c1c(C)[nH]c(C)c1S(=O)(=O)N1CCN(c2cccc(C(F)(F)F)c2)CC1	.	0.0%	-5.9%	-12.7%	.	-16.6%	.	.	.	.
Cc1cc2c3c(cccc3n1)C(=O)c1ccccc1-2	?	.	.	.	-8.5%	19.7%	?	6.3%	?	2.51µM*
CCOC(=O)c1sc2nc3c(SCCC(=O)O)cc(C(=O)c4cc(OC)ccc4O)cn3c(=O)c2c1C	1.58µM*	-14.6%	5.62µM*	?	?	?	?	10.8%	2.24µM*	?
CC1CCCN(c2ncnc3c2nnn3C)C1 (stereo unspecified)	.	-7.9%	-21.4%	6.1%	.	0.7%	.	.	.	.
CCOc1ccccc1-n1nnnc1SCC(=O)NC(=O)NCc1ccco1	28.2µM*	-10.7%	?	7.4%	-29.3%	-20.6%	?	-4.9%	?	?
Cc1ccc2c(=O)cc(C(=O)Nc3ccc(S(=O)(=O)N(C)c4ccccc4)cc3)oc2c1C	.	i	-18.3%	?	.	-2.2%	.	.	.	.
COc1ccc(S(=O)(=O)N(CC(=O)Nc2cccc(C)c2)c2ccc(C)cc2)cc1OC	.	1.2%	3.4%	-22.5%	.	-6.3%	.	.	.	.
